Source: PubChem BioAssay (Tox21)
Inconclusive results are not listed. Where a call stands in place of a potency, no number is given. Values without a mark were called inactive. Activity calls are given as the source filed them. Unless noted, calls follow the shape of the dose curve; as a rule, active = well fitted curve in the direction sought with a large enough effect in the repeat runs; inconclusive = weak or mixed curves; inactive = no such curve, though single readings can be large; an effect the other way counts as inactive or inconclusive.

How the values were obtained:
[1] = qHTS assay to identify small molecule agonists of the peroxisome proliferator-activated receptor delta (PPARd) signaling pathway - cell viability counter screen (AID 743211); also: nearly all actives have a fitted effect of over 55% in size
Outline: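 Viability of GeneBLAzer PPARd UAS-bla HEK293H cells was assessed after 17 h compound incubation at 37C, using CellTiter-Glo reagent added after the reporter read and luminescence recorded 30 min later.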

[2] = biological target: Peroxisome proliferator-activated receptor delta (Homo sapiens) (UniProt Q03181); test: qHTS assay to identify small molecule agonists of the peroxisome proliferator-activated receptor delta (PPARd) signaling pathway (AID 743212; calls by dose curve)
Sequence of Peroxisome proliferator-activated receptor delta (Homo sapiens) (Q03181 whole entry, looked up): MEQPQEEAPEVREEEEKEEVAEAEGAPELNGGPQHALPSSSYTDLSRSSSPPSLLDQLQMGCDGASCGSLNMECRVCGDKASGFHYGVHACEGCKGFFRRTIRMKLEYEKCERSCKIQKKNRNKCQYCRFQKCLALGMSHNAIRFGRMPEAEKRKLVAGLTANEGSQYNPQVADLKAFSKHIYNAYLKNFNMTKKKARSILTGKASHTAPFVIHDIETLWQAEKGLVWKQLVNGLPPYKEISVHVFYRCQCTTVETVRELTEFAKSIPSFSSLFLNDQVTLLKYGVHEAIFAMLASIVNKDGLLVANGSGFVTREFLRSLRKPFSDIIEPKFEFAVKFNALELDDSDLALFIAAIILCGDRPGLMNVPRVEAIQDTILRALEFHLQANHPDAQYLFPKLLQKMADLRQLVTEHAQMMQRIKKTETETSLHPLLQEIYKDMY
Outline: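 GeneBLAzer UAS-bla HEK293H cells carrying a PPARδ construct were exposed to compounds at 37 °C. Beta-lactamase activity was read by FRET fluorescence after 2 h at room temperature with LiveBLAzer B/G substrate.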

[3] = qHTS assay to identify small molecule antagonists of the peroxisome proliferator-activated receptor delta (PPARd) signaling pathway - cell viability counter screen (AID 743213); also: nearly all actives have a fitted effect of over 50% in size
Outline: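 PPARd-bla HEK293H cells were treated with compounds plus agonist L165041 (300 nM final) for 17 h at 37 C. Viability was then read in the same wells by CellTiter-Glo luminescence after 30 min at room temperature.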

[4] = biological target: Peroxisome proliferator-activated receptor delta (Homo sapiens) (UniProt Q03181); test: qHTS assay to identify small molecule antagonists of the peroxisome proliferator-activated receptor delta (PPARd) signaling pathway (AID 743215; active = well fitted inhibition curve with a large enough effect in the signal ratio in the repeat runs, not every such curve was filed as active; the % refers to the signal ratio;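 also: cells stimulated with agonist L165041 at 300 nM final during compound exposure; series mostly up to about 62 µM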)
Outline: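 PPARd-bla HEK293H cells (UAS-bla reporter) preincubated 5 h, then given compound plus 300 nM final L165041 agonist for 17 h at 37 C. Beta-lactamase activity read by LiveBLAzer B/G FRET substrate fluorescence after 2 h at room temperature.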

[5] = biological target: Bile acid receptor (Homo sapiens) (UniProt Q96RI1); test: qHTS assay to identify small molecule antagonists of the farnesoid-X-receptor (FXR) signaling pathway (AID 743217; active = well fitted inhibition curve with a large enough effect in the signal ratio in the repeat runs, not every such curve was filed as active; the % refers to the signal ratio)
Sequence of Bile acid receptor (Homo sapiens) (Q96RI1 whole entry, looked up): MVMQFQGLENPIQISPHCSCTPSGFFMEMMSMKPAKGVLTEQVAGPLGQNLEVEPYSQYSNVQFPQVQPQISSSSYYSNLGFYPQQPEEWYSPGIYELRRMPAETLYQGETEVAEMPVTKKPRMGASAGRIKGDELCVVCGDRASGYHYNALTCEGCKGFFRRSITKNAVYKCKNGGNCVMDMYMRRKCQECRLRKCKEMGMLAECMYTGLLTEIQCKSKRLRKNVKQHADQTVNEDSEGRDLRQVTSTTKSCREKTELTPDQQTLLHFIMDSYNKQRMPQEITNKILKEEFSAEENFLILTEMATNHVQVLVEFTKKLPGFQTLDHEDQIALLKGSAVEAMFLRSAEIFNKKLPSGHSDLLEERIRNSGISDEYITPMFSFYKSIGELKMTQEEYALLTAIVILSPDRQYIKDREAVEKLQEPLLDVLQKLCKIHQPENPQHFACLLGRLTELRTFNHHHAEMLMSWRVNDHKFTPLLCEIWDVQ
Outline: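 FXR-UAS-bla HEK 293T cells (beta-lactamase reporter) given compound plus chenodeoxycholic acid (50 uM final), 16 h at 37C. LiveBLAzer B/G FRET substrate added for 2 h at room temperature; fluorescence read.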

[6] = qHTS assay to identify small molecule agonists of the farnesoid-X-receptor (FXR) signaling pathway - cell viability counter screen (AID 743218); also: nearly all actives have a fitted effect of over 45% in size; also: potency is read from the fitted curve at half-maximal effect
Outline: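 FXR-UAS-bla HEK 293T cells exposed to compounds for 16 h at 37C. Cytotoxicity read in the same wells by CellTiter-Glo luminescence after 30 min at room temperature, following the beta-lactamase FRET read.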

[7] = biological target: Bile acid receptor (Homo sapiens) (UniProt Q96RI1); test: qHTS assay to identify small molecule agonists of the farnesoid-X-receptor (FXR) signaling pathway (AID 743220; active = well fitted activation curve with a large enough effect in the signal ratio in the repeat runs, not every such curve was filed as active; the % refers to the signal ratio)
Outline: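 Beta-lactamase reporter under UAS control in GeneBLAzer FXR HEK 293T cells (5000/well) measured with LiveBLAzer FRET substrate after 2 h at room temperature. Compound exposure lasted 16 h at 37C.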

[8] = biological target: Vitamin D3 receptor (Homo sapiens) (UniProt P11473); test: qHTS assay to identify small molecule agonists of the vitamin D receptor (VDR) signaling pathway (AID 743222; calls by dose curve)
Sequence of Vitamin D3 receptor (Homo sapiens) (P11473 whole entry, looked up): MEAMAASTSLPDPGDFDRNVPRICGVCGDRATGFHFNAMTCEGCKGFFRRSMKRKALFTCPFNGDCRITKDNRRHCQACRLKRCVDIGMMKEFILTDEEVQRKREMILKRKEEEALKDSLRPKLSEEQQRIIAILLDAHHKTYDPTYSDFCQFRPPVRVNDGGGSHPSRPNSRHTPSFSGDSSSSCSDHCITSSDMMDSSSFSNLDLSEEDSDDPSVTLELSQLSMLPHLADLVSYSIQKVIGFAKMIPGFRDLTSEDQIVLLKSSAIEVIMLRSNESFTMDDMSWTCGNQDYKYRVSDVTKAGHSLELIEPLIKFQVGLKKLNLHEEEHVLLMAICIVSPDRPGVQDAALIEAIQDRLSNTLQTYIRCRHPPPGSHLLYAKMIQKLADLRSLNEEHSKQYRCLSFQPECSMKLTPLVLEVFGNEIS
Outline: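 VDR-bla cells plated 4 h at 37 C, then exposed to compounds for 16 h at 37 C. Beta-lactamase reporter activity measured by fluorescence after 2 h room-temperature loading with LiveBLAzer B/G FRET substrate.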

[9] = biological target: Vitamin D3 receptor (Homo sapiens) (UniProt P11473); test: qHTS assay to identify small molecule antagonists of the vitamin D receptor (VDR) signaling pathway (AID 743223; active = well fitted inhibition curve with a large enough effect in the signal ratio in the repeat runs, not every such curve was filed as active; the % refers to the signal ratio)
Outline: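 Fluorescence from LiveBLAzer B/G FRET substrate, read after 2 h at room temperature, reflects beta-lactamase reporter activity in VDR-bla cells treated 16 h at 37C with compounds and agonist 1alpha,25-dihydroxyvitamin D3 (3 nM final).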

[10] = qHTS assay to identify small molecule agonists of the vitamin D receptor (VDR) signaling pathway - cell viability counter screen (AID 743224); also: series mostly up to about 63 µM; nearly all actives have a fitted effect of over 50% in size
Outline: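 VDR-bla cells, 4 h after plating, exposed to compounds for 16 h at 37C; viability then read in the same wells as CellTiter-Glo luminescence after 30 min at room temperature, following the bla FRET read.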

[11] = qHTS assay to identify small molecule agonists of the NFkB signaling pathway (AID 1159509; active = well fitted curve in the direction sought with a large enough effect in the signal ratio in the repeat runs, not every such curve was filed as active; the % refers to the signal ratio; also: series mostly up to about 61 µM)
Outline: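 ME-180 NFkB-bla, 2,000 cells/well, overnight plating; cpd pinned in DMSO, 5 h 37 C; B/G FRET substrate 1.5 h RT; ex 405, em 460/530 nm.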

[12] = qHTS assay to identify small molecule agonists of the endoplasmic reticulum stress response signaling pathway (AID 1159516; active = well fitted activation curve with a large enough effect in the signal ratio in the repeat runs, not every such curve was filed as active; the % refers to the signal ratio)
Outline: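 CellSensor ESRE-bla HeLa cells, 1,500 per well, plated overnight, then exposed to compounds for 5 hr at 37 C. Beta-lactamase reporter read with LiveBLAzer B/G FRET substrate after 2 hr at room temperature, 405 nm excitation, 460 and 530 nm emission.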

[13] = qHTS assay to identify small molecule agonists of the endoplasmic reticulum stress response signaling pathway - cell viability counter screen (AID 1159517; calls by dose curve;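 also: HeLa cells carrying an ER stress response element beta-lactamase reporter; series mostly up to about 61 µM; nearly all actives have a fitted effect of over 50% in size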)
Outline: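 ESRE-bla HeLa cells, 1,500 per well, seeded overnight then treated with compounds for 5 hr at 37 C. After the beta-lactamase read, viability in the same wells is measured by CellTiter-Glo luminescence after 30 min at room temperature.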

[14] = qHTS assay to identify small molecule antagonists of the retinoid-related orphan receptor gamma (ROR-gamma) signaling pathway - cell viability counter screen (AID 1159520); also: nearly all actives have a fitted effect of over 50% in size
Outline: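 Tet-on ROR gamma CHO cells were given compounds for 2 hr, then doxycycline hyclate at 1 uM final, and incubated 16 hr at 37 C. Viability was measured as ATP content by CellTiter-Glo luminescence.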

[15] = qHTS assay to identify small molecule agonists of the AP-1 signaling pathway - cell viability counter screen (AID 1159525; calls by dose curve; also: nearly all actives have a fitted effect of over 55% in size)
Outline: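 AP-1-bla ME-180 cells in Opti-MEM with 0.5% dialyzed FBS, compound exposure 5 h at 37 C in 15-point titration. Viability read in the same wells as ATP content by CellTiter-Glo luminescence, normalised to tetra-n-octylammonium bromide and DMSO controls.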

[16] = qHTS assay to identify small molecule agonists of the AP-1 signaling pathway (AID 1159526; calls by dose curve)
[17] = qHTS assay to identify small molecule antagonists of the farnesoid-X-receptor (FXR) signaling pathway - cell viability counter screen (AID 743221; active = well fitted cell-killing curve with a large enough effect in the repeat runs, not every such curve was filed as active; also: nearly all actives have a fitted effect of over 50% in size; also: potency is read from the fitted curve at half-maximal effect)
Outline: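 Quantitative HTS of the Tox21 10K library run in parallel with the beta-lactamase reporter read. HEK 293T cells carrying a UAS-driven bla reporter got compound and 50 uM CDCA (final) for 16 h; ATP-based luminescence followed.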

[18] = qHTS assay to identify small molecule antagonists of the vitamin D receptor (VDR) signaling pathway - cell viability counter screen (AID 743225); also: nearly all actives have a fitted effect of over 50% in size
Outline: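 Cells (VDR-UAS-bla HEK 293T) are plated, rested 4 h at 37C, dosed with compound and 3 nM final 1-alpha,25-dihydroxy vitamin D3, and incubated 16 h. Viability is taken from CellTiter-Glo luminescence in the reporter wells.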

[19] = biological target: Nuclear receptor ROR-gamma (Homo sapiens) (UniProt P51449); test: qHTS assay to identify small molecule antagonists of the retinoid-related orphan receptor gamma (ROR-gamma) signaling pathway (AID 1159521; also: nearly all actives have a fitted effect of over 50% in size; also: potency is read from the fitted curve at half-maximal effect)
Outline: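 RORγ antagonism is scored from reduced reporter luminescence in Tet-on CHO cells. Induction used 1 uM final doxycycline hyclate for 16 h at 37 C, following a 2 h compound exposure.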

Compound	Potency [1]	Potency [2]	Potency [3]	Potency [4]	Potency [5]	Potency [6]	Potency [7]	outcome [8]	outcome [9]	Potency [10]	outcome [11]	outcome [12]	outcome [13]	Potency [14]	outcome [15]	outcome [16]	Potency [17]	Potency [18]	Potency [19]
COC(=O)CC(=O)C(C)(C)C	inactive	inactive	inactive	inactive	inactive	inactive	inactive	inactive	inactive	inactive	inactive	inactive	inactive	inactive	inactive	inactive	–	–	–
CCCCCCCCSCCO	inactive	inactive	inactive	inactive	inactive	inactive	inactive	–	–	inactive	inactive	inactive	–	inactive	inactive	inactive	inactive	inactive	inactive
CNC(=S)NC	inactive	inactive	inactive	–	inactive	17.4 µM (active)	inactive	inactive	–	inactive	inactive	inactive	inactive	inactive	inactive	inactive	38.9 µM (active)	–	–
OC/C(Br)=C(\Br)CO	inactive	–	inactive	inactive	–	inactive	–	inactive	inactive	inactive	inactive	inactive	–	inactive	inactive	inactive	inactive	inactive	inactive
CC(CCO)CCc1ccccc1 (stereo not drawn)	inactive	inactive	inactive	inactive	inactive	inactive	inactive	inactive	inactive	inactive	inactive	inactive	inactive	inactive	inactive	inactive	inactive	inactive	–
C1COCO1	inactive	inactive	inactive	inactive	–	inactive	–	inactive	–	inactive	inactive	inactive	inactive	inactive	inactive	inactive	inactive	inactive	–
CCN(Cc1cccc(S(=O)(=O)O)c1)c1ccc(C(=C2C=CC(=[N+](CC)Cc3cccc(S(=O)(=O)[O-])c3)C=C2)c2ccccc2)cc1	inactive	–	inactive	–	–	inactive	–	–	–	inactive	inactive	inactive	inactive	inactive	–	–	inactive	–	–
CCc1nn(CCCN2CCN(c3cccc(Cl)c3)CC2)c(=O)n1CCOc1ccccc1	–	–	inactive	inactive	–	inactive	–	–	–	inactive	inactive	inactive	inactive	–	inactive	inactive	inactive	–	18.8 µM (active)
O=C(N/N=C/c1ccc([N+](=O)[O-])o1)c1ccc(O)cc1	inactive	–	inactive	–	–	inactive	–	–	–	–	inactive	inactive	inactive	inactive	–	inactive	inactive	inactive	–
O=C(CCC1CCN(Cc2ccccc2)CC1)c1ccc2c(c1)NCCCC2	–	–	inactive	–	–	inactive	–	–	–	–	inactive	inactive	inactive	inactive	inactive	–	inactive	–	–
